# Assay outcomes deposited in PubChem BioAssay by National Center for Advancing Translational Sciences (NCATS).
# This is one part of a sample in which hits are shown more often than they occur.
# CHX counter = affects cycloheximide protein synthesis inhibition readout, counter-screen; cell reporter, cycloheximide protein synthesis inhibition counterscreen; max response, %; 300,000 compounds, 12% hits; AID 2314; in the data active means max response mostly above about 13%, no sharp cut-off; inactive means mostly below about 14%; further: read at 38.3 µM for the half of the compounds with a filed dose; 0% is about no effect
# AmpC inh detg = AmpC beta-lactamase inhibition with detergent present; P00811; AmpC hydrolysis of nitrocefin, absorbance 480 nm, 0.01% Triton; Potency, µM (top dose mostly 114 µM), without a hit: at the top dose activity change, negative = inhibition, hits mostly inhibitors; 370,000 compounds, 0.041% hits; AID 485294;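 further: potency means the concentration at half of the fitted maximal effect; 0% = no-compound wells and -100% = no-enzyme wells; nearly all actives have a fitted effect of over 25% in size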
# Target sequence (P00811 whole entry, looked up): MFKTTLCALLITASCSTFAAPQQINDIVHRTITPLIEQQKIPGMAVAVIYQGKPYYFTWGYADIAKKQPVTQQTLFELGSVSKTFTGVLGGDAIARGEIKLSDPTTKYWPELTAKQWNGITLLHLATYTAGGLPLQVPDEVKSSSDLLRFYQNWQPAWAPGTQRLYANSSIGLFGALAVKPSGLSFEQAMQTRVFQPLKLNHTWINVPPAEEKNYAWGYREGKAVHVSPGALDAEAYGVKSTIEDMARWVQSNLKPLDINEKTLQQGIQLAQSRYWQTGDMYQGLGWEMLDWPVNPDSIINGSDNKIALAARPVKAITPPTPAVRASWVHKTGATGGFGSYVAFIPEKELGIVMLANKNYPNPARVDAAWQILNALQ
#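 AmpC (5.3 nM in the dispensed reagent) in 20 mM phosphate pH 7.0 with 0.01% (detergent screen) or 0.0001% Triton X-100 was preincubated with compounds for 15 min at room temperature. Nitrocefin was then added from an 800 uM solution, and hydrolysis was followed at 480 nm.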
# SARS PLP yeast = blocks SARS-CoV papain-like protease in a yeast assay; S. cerevisiae expressing SARS-CoV PLpro, growth rescue; AID 485353; 330,000 compounds, 0.19% hits; Potency, µM (top dose mostly 32.9 µM), for inactives: top-dose activity, positive = growth rescue, most hits filed as activators; calls by dose curve; further: potency means the concentration at half of the fitted maximal effect; 0% is about no effect; nearly all actives have a fitted effect of over 55% in size
# AMA1-RON2 inh = AMA1-RON2 (P. falciparum) interaction inhibition | AlphaScreen AMA1-biotinylated RON2 peptide binding | Potency, µM (top dose mostly 58.2 µM), without a hit: at the top dose activity change, negative = inhibition, most hits filed as inhibitors | 360,000 compounds, 0.2% hits;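 further: potency means the concentration at half of the fitted maximal effect; 0% = vehicle wells and -100% = peptide control; nearly all actives have a fitted effect of over 45% in size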
#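 AMA1 (3D7) with his tag at 25 nM final met compounds first, then biotinylated RON2 peptide at 25 nM; detection used donor plus acceptor beads, 10 µg/mL apiece, read by AlphaScreen after 30 min at room temperature.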
# AmpC no deterg = AmpC beta-lactamase inhibition without detergent | P00811 | AmpC nitrocefin hydrolysis, absorbance 480 nm, 0.0001% Triton | Potency, µM (top dose mostly 57.1 µM), for inactives: at the top dose activity change, negative = inhibition, most hits filed as inhibitors | 330,000 compounds, 0.52% hits | AID 485341;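 further: potency means the concentration at half of the fitted maximal effect; plate controls were no compound for no effect and no enzyme for full effect; nearly all actives have a fitted effect of over 20% in size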
#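 AmpC (5.3 nM in the dispensed reagent) in 20 mM phosphate pH 7.0 with 0.01% (detergent screen) or 0.0001% Triton X-100 was preincubated with compounds for 15 min at room temperature. Nitrocefin was then added from an 800 uM solution, and hydrolysis was followed at 480 nm.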
# Shiga inhibitor = blocks Shiga toxin action in Vero cells | 290,000 compounds, 9.2% hits | inhibition, % at 38.7 µM | Vero cells, Shiga toxin protein synthesis inhibition reporter; in the data active means inhibition mostly above about 28%, no sharp cut-off; inactive means mostly below about 43%; further: 0% is about no effect
# Numbers without * were called inactive; ? = inconclusive; . = no result shown; + = active, no number; [ ] = dose if it differs, or a comment. Unless noted, the call rests on the fitted dose curve; in most records, active means well fitted curve in the direction sought with a large enough effect; inconclusive means small, poorly fitted or top-dose-only effect, or another doubt; inactive means no such curve, though single readings can be large; an effect the other way counts as inactive or inconclusive.
SMILES,CHX counter,AmpC inh detg,SARS PLP yeast,AMA1-RON2 inh,AmpC no deterg,Shiga inhibitor
N#C/C(=N\Nc1ccc(Cl)cc1)C(=N)N1CCCCCC1,43*,1%,-2%,2%,-17%,145*
CN1C(=O)C(=O)N(CC(=O)N2CCc3ccccc32)C1=O,6,-13%,4%,-6%,-6%,44
O=C(Nc1ccc(NC(=O)c2cccs2)cc1)c1ccccc1,24*,-5%,0%,-11%,-51%,46*
COc1ccccc1NC(=O)c1oc2ccccc2c1C,.,.,.,38%,.,.
COc1ccc(NC(=O)C(C)(C)Oc2ccc(Cl)cc2)cn1,.,3%,-7%,2%[11.6 µM],-10%,.
NS(=O)(=O)c1cccc(NC(=O)COC(=O)CCCc2c[nH]c3ccccc23)c1,10,5%,0%,-2%,-38%,11
CCC(=O)N1c2ccc(S(=O)(=O)NCc3ccccc3)cc2CC1C (centres undefined),36*,2%,5%,-8%,-24%,19
[N-]=[N+]=NC(c1ccccc1)c1nc2ccccc2[nH]c1=O (centres undefined),27*,0%,0%,-8%,-39%,28
CCCCN(CC)C(=O)Cc1ccc(Br)cc1,1,-6%,3%,2%,-10%,-12
COc1cccc(C(C)(O)c2nc(-c3ccc(OC)nc3)cs2)c1 (centres undefined),.,.,.,-1%,.,.
Cc1cc(C)n(-c2nc(NCC3CCCO3)c3c4c(sc3n2)COC(C)(C)C4)n1 (centres undefined),28*,-7%,22%,0%,96%,46
C(=NOCc1ccccc1)c1ccncc1,.,.,.,1%,.,.
O=C(c1cc(Cl)ccc1[N+](=O)[O-])n1cnc2ccccc21,-5,0%,7%,-9%,-7%,-3
CC(C)NC(=O)c1cc2ccccc2o1,5,1%,-16%,4%,-13%,2
CNC(=O)c1ccsc1NC(=O)c1sc2ccccc2c1Cl,22*,-10%,-20%,-3%,-21%,27
O=C(CNc1ccccc1)N/N=C/c1cn(-c2ccccc2)nc1-c1ccccc1,9.7*,0%,6%,0%,3%,54
O=C(O)c1ccc(-c2nc(-c3ccccc3)cs2)cc1,37*,?,-8%,8%,-43%,41*
O=C(O)Cn1cc(/C=N/Nc2ccc([N+](=O)[O-])cn2)c2ccccc21,28*,-4%,0%,14%,-30%,35*
Cc1ccc(Nc2ncccc2C(N)=O)cc1,94*,?,-6%,-15%,-15%,119*
Cc1cc(-c2ccccc2)nc(-c2ccccc2)c1C,26*,-3%,-5%,10%,-29%,31
COc1ccc(/C=C2\C(=O)NCC(=O)N2C)cc1,-3,?,0%,10%,2%,-5
CCn1c(SC(C)C(=O)NCC2CCCO2)nc2ccccc21 (centres undefined),.,1%,-16%,-18%,-6%,.
CC(=O)Nc1cccc(NC(=O)c2cc(Cl)ccc2Cl)c1,-12,-9%,2%,0%,-26%,-9
O=C(NCCCN1CCOCC1)c1cc(-c2ccccc2)nc2ccccc12,.,-15%,-7%,-5%,-7%,.
CC1C/C(=N\NC(=O)c2ccc(NS(=O)(=O)c3ccc(Br)cc3)cc2)CC(C)(C)C1 (centres undefined),12,-7%,5%,54%,?,17*
SMILES,CHX counter,AmpC inh detg,SARS PLP yeast,AMA1-RON2 inh,AmpC no deterg,Shiga inhibitor
C/C(=N\Nc1ncc(Cl)cc1Cl)c1ccc(N2CCOCC2)cc1,38*,4%,-35%,33%,-19%,85*
CC(C)CNC(=S)NC(=O)c1ccc(Cl)cc1Cl,43*,5%,?,57%,-24%,54*
C=CCNC(=O)c1ccc(-c2nc(-c3ccc(Cl)c(Cl)c3)cs2)cc1,-3,-9%,0%,8%,25%,-5
Cc1ccc(COn2c(-c3ccc(Cl)cc3)nc3ccc([N+](=O)[O-])cc32)cc1,49*,?,-2%,6%,-17%,105*
CCN1C(=O)C(=O)c2cc(C)ccc21,.,.,11µM*,-1%,-21%,.
O=C(CCCl)N1CCN(c2nc(-c3ccccc3)cs2)CC1,33*,0%,-1%,6%,20%,69*
CC(C)c1ccccc1OCC(=O)N(C)CC(=O)Nc1ccc(F)cc1,.,-11%,-2%,0%,-2%,.
O=C(O)c1ccc2c(=O)n3c(nc2c1)/C(=C/c1ccccc1OC(F)F)CC3,4,5%,5%,0%,-8%,-8
CCCn1c(=O)c(C(=O)NCCCc2ccccc2)c(O)c2ccccc21,-2,0%,8%,116%,2%,21
CCCNC(=O)CCC(=O)Nc1ncc(-c2ccc(C)cc2)n1C,25*,-3%,1%,102%,-11%,33*
O=C(CSc1nnc(NC(=O)c2ccccc2)s1)NCC1CCCO1 (centres undefined),30*,-6%,-6%,-17%,-14%,36*
COc1cccc(-n2c(O)c(C=Nc3c(C)n(C)n(-c4ccccc4)c3=O)c(=O)[nH]c2=O)c1,-6,-15%,20%,9%,-24%,-10
O=C(CCC1CCCN(C(=O)c2ccc3c(c2)OCO3)C1)NCc1ccc(F)c(F)c1 (centres undefined),15*,3%,-1%,-4%,54%,41*
COc1ccc(C2CC(C)=NN2C=O)cc1OC (centres undefined),3,-3%,6%,-6%,-7%,27
CNS(=O)(=O)c1cccc(C(=O)OCC(=O)NCc2ccccc2)c1,0,3%,4%,-6%,-8%,-18
CCOC(=O)N1CCN(C(=O)CN(c2ccc(OC)c(OC)c2)S(C)(=O)=O)CC1,1,1%,-2%,18%,-11%,56
O=C(c1ccco1)N(Cc1cccc(Br)c1)C1CCS(=O)(=O)C1 (centres undefined),-2,-9%,1%,4%,17%,-3
O=C(CCl)N(C/C=C/c1ccccc1)c1ccc2c(c1)OCCO2,52*,2%,-7%,6%,-9%,164*
O=c1[nH]cnc2nc(-c3ccccc3)c(-c3ccccc3)nc12,-1,-9%,5%,-9%,-15%,-9
O=C(Cc1ccccc1F)NNC(=O)c1cccs1,.,.,-2%,5%,-8%,.
CCOc1cc(/C=N/NC(=O)c2ccc3c(c2)OCCO3)cc(Br)c1O,12*,-2%,1%,6%,-37%,77*
Cc1ccc(-c2nnn(CC(=O)N(C)C3CCCCC3)n2)o1,9,4%,-1%,0%,1%,-9
C=CCn1c(C)cc(C(=O)CSc2nc3ccccc3o2)c1C,62*,?,-22%,-16%,-44%,110*
Cc1ccc(-c2nnc(CCC(=O)NCC3C4CC5CC(C4)CC3C5)o2)s1 (centres undefined),52*,3%,-1%,0%,62%,103*
OCCCCNCc1ccc(OCc2ccccc2Cl)cc1,25*,-13%,-3%,-3%,29%,26
